According to PubChem BioAssay (NCI):
About 83,000 compounds went through this panel and 20% of them were active in at least one assay; those are over-represented in the sample as a whole.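 The test compound was applied at a single concentration to cells in 96-well plates for 48 hours, and percent growth was recorded.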 The source made the active and inactive calls. The calls were made as follows: active = growth percent below 10; inactive = the rest.

What was measured:
Test in all cases: NCI-60 one-dose screen, 48 h (100 = growth as untreated, 0 = no growth, -100 = all killed)
Conditions in all cases: 10 µM unless noted
NCI-H23 lung = test system: NCI-H23 lung
NCI-H322M lung = test system: NCI-H322M lung
HOP-62 NSCLC = test system: HOP-62 NSCLC
NCI-H460 lung = test system: NCI-H460 lung
HOP-92 NSCLC = test system: HOP-92 NSCLC
NCI-H522 lung = test system: NCI-H522 lung
A549/ATCC NSCLC = test system: A549/ATCC NSCLC
786-0 renal = test system: 786-0 renal
COLO 205 colon = test system: COLO 205 colon
DU-145 prostate = test system: DU-145 prostate
K-562 leukemia = test system: K-562 leukemia
MALME-3M melanoma = test system: MALME-3M melanoma
MDA-MB-231 breast = test system: MDA-MB-231 breast
RXF 393 renal = test system: RXF 393 renal
SF-268 CNS = test system: SF-268 CNS
SF-295 CNS = test system: SF-295 CNS
SF-539 CNS = test system: SF-539 CNS
UACC-257 melanoma = test system: UACC-257 melanoma
M14 melanoma = test system: M14 melanoma
HCT-15 colon = test system: HCT-15 colon

Measured: growth

CN1C(=O)N(C)C2(c3ccccc3)n3c(s/c(=C\c4ccccc4)c3=O)=NNC12c1ccccc1 (stereo not given)
inactive: NCI-H23 lung 97.2% | NCI-H322M lung 95.3% | HOP-62 NSCLC 101% | NCI-H460 lung 91.6% | HOP-92 NSCLC 89.5% | NCI-H522 lung 84.3% | A549/ATCC NSCLC 89.1% | 786-0 renal 98.3% | COLO 205 colon 112% | DU-145 prostate 93% | K-562 leukemia 71.2% | MALME-3M melanoma 86.9% | MDA-MB-231 breast 85.1% | RXF 393 renal 86.8% | SF-268 CNS 96.9% | SF-295 CNS 97.3% | SF-539 CNS 93.1% | UACC-257 melanoma 98.3% | M14 melanoma 83.4% | HCT-15 colon 89.5%

O=C1NC(=S)NC(=O)C1=Cc1cn(Cc2cn(Cc3cccc4ccccc34)nn2)c2ccccc12
inactive: NCI-H23 lung 88% | NCI-H322M lung 93.7% | HOP-62 NSCLC 94.9% | NCI-H460 lung 89.4% | HOP-92 NSCLC 102% | NCI-H522 lung 97.2% | A549/ATCC NSCLC 106% | 786-0 renal 115% | COLO 205 colon 114% | DU-145 prostate 105% | K-562 leukemia 121% | MALME-3M melanoma 86.5% | MDA-MB-231 breast 87.6% | RXF 393 renal 84.6% | SF-268 CNS 95.4% | SF-295 CNS 98.4% | SF-539 CNS 96.3% | UACC-257 melanoma 103% | M14 melanoma 95% | HCT-15 colon 100%

COc1ccc(-c2cc(=O)c3c(OC)c4ccoc4c(/C=C/C=O)c3o2)cc1
active: HCT-15 colon -54.1%
inactive: NCI-H23 lung 40.5% | NCI-H322M lung 51.2% | HOP-62 NSCLC 15.5% | NCI-H460 lung 64.8% | HOP-92 NSCLC 72.4% | NCI-H522 lung 88.3% | A549/ATCC NSCLC 90.7% | 786-0 renal 82.8% | COLO 205 colon 99% | DU-145 prostate 24.8% | K-562 leukemia 12.2% | MALME-3M melanoma 24.8% | MDA-MB-231 breast 53.6% | RXF 393 renal 48.5% | SF-268 CNS 36.2% | SF-295 CNS 31.7% | SF-539 CNS 14.8% | UACC-257 melanoma 108% | M14 melanoma 28.4%

CCCCCCc1cc2cc(-c3nc4ccccc4[nH]3)c(=Nc3ccccc3C)oc2cc1O
active: COLO 205 colon -94.3% | K-562 leukemia 7.87% | MALME-3M melanoma -29.3% | UACC-257 melanoma 4.39% | M14 melanoma 9.12%
inactive: NCI-H23 lung 50.4% | NCI-H322M lung 62.8% | HOP-62 NSCLC 58% | NCI-H460 lung 44.8% | HOP-92 NSCLC 13.3% | NCI-H522 lung 14.3% | A549/ATCC NSCLC 49.9% | 786-0 renal 46.8% | DU-145 prostate 67.4% | MDA-MB-231 breast 41.6% | RXF 393 renal 28.5% | SF-268 CNS 65.5% | SF-539 CNS 75.3% | HCT-15 colon 31.2%

Cc1cc(Nc2ccc(OCc3ccccc3)cc2)nc2cc(O)ccc12
active: K-562 leukemia 5.02%
inactive: NCI-H23 lung 55% | NCI-H322M lung 76.2% | HOP-62 NSCLC 57.7% | NCI-H460 lung 47.2% | HOP-92 NSCLC 15.8% | NCI-H522 lung 53.2% | A549/ATCC NSCLC 66.6% | 786-0 renal 72.2% | COLO 205 colon 21.9% | DU-145 prostate 86.4% | MALME-3M melanoma 43.6% | MDA-MB-231 breast 37.7% | RXF 393 renal 93.7% | SF-268 CNS 79.8% | SF-539 CNS 97.5% | UACC-257 melanoma 43.7% | M14 melanoma 40.4% | HCT-15 colon 16.9%

COc1cc(OC)cc(N2C(=O)N(Cc3ccc(C(C)(C)C)cc3)c3ccccc3S2(=O)=O)c1
inactive: NCI-H23 lung 82.8% | NCI-H322M lung 83.3% | HOP-62 NSCLC 95.2% | NCI-H460 lung 93.9% | HOP-92 NSCLC 56.1% | NCI-H522 lung 76.9% | A549/ATCC NSCLC 93.3% | 786-0 renal 73.7% | COLO 205 colon 83.6% | DU-145 prostate 96.2% | K-562 leukemia 33.3% | MALME-3M melanoma 64% | MDA-MB-231 breast 77.4% | RXF 393 renal 60.2% | SF-268 CNS 89% | SF-539 CNS 87.2% | UACC-257 melanoma 105% | M14 melanoma 85.2% | HCT-15 colon 67.9%

O=C(NC1CCN(Cc2ccccc2)CC1)c1cc(C(=O)NC2CCN(Cc3ccccc3)CC2)cc(C(=O)NC2CCN(Cc3ccccc3)CC2)c1
inactive: NCI-H23 lung 77.2% | NCI-H322M lung 90.3% | HOP-62 NSCLC 58.7% | NCI-H460 lung 91.8% | HOP-92 NSCLC 54.3% | A549/ATCC NSCLC 39.8% | 786-0 renal 100% | COLO 205 colon 108% | DU-145 prostate 93.4% | K-562 leukemia 64.6% | MALME-3M melanoma 77.9% | MDA-MB-231 breast 90.3% | RXF 393 renal 60.1% | SF-268 CNS 71.4% | SF-539 CNS 90.5% | UACC-257 melanoma 81.2% | M14 melanoma 83.2% | HCT-15 colon 78.2%
active: NCI-H522 lung -67.7%

CCOC(=O)c1c(Cl)c2c(n1Cc1ccccc1)-c1oncc1CCC2
inactive: NCI-H23 lung 86.9% | NCI-H322M lung 94% | HOP-62 NSCLC 80% | NCI-H460 lung 81% | HOP-92 NSCLC 84.7% | NCI-H522 lung 35.7% | A549/ATCC NSCLC 43% | 786-0 renal 83.1% | COLO 205 colon 56.9% | DU-145 prostate 103% | K-562 leukemia 18.6% | MALME-3M melanoma 42.3% | MDA-MB-231 breast 64.4% | RXF 393 renal 64.3% | SF-268 CNS 86.7% | SF-539 CNS 74% | UACC-257 melanoma 79.7% | M14 melanoma 55.3% | HCT-15 colon 36.1%

COC(=O)c1ccc(NC(=O)CSc2nc3ccccc3c(=O)n2-c2ccccc2)cc1
inactive: NCI-H23 lung 95.4% | NCI-H322M lung 103% | HOP-62 NSCLC 106% | NCI-H460 lung 99.2% | HOP-92 NSCLC 79.7% | NCI-H522 lung 80.6% | A549/ATCC NSCLC 88.8% | 786-0 renal 100% | COLO 205 colon 120% | DU-145 prostate 108% | K-562 leukemia 95.1% | MALME-3M melanoma 109% | MDA-MB-231 breast 95.7% | RXF 393 renal 111% | SF-268 CNS 92% | SF-295 CNS 102% | SF-539 CNS 100% | UACC-257 melanoma 90.4% | M14 melanoma 105% | HCT-15 colon 105%

O=c1oc2ccc(I)cc2c(=O)n1-c1ccc(F)cc1F
active: NCI-H23 lung 6.34% | NCI-H322M lung 9.77% | HOP-62 NSCLC 2.25% | NCI-H460 lung 6.35% | HOP-92 NSCLC -29.9% | NCI-H522 lung -7.49% | A549/ATCC NSCLC 6.11% | K-562 leukemia 7.26% | MALME-3M melanoma -21% | SF-268 CNS 9.2% | SF-295 CNS 3.91% | UACC-257 melanoma -4.46%
inactive: 786-0 renal 21.3% | COLO 205 colon 104% | DU-145 prostate 15.5% | MDA-MB-231 breast 33.3% | RXF 393 renal 11.1% | SF-539 CNS 13.7% | M14 melanoma 21% | HCT-15 colon 15.6%
